Records with an inconclusive call do not appear. Calls of active or inactive are those of the source. The calls were made as follows, unless noted: active = hit-call score of the fitted dose curve at least 0.9, where 1 is the maximum; inconclusive = response in the unintended direction; inactive = score below 0.9.
Legend:
[1] = target: Retinoic acid receptor RXR-alpha (Homo sapiens) (UniProt P19793); assay: OT_NURR1_NURR1RXRa_0480: Odyssey Thera (OT) 8-hour HEK293T Protein Complementation Assay for Nurr1/retinoid X receptor (RXR) (AID 2283385)
Sequence of Retinoic acid receptor RXR-alpha (Homo sapiens) (P19793 whole entry, looked up, the tested form may be a part): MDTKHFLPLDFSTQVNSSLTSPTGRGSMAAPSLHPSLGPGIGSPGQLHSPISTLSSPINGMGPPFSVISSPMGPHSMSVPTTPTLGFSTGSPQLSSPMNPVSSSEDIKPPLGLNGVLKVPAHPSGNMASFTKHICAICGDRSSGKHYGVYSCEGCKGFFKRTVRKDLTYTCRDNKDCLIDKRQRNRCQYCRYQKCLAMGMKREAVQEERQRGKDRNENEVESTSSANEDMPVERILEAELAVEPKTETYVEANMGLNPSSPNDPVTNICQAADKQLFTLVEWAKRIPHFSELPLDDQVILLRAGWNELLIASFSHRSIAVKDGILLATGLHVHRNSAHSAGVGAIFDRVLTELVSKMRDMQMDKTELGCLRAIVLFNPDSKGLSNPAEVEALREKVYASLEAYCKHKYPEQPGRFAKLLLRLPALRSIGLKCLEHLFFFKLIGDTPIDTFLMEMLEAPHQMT
In short: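 Interaction of Nurr1 with RXRα read as reconstituted reporter fluorescence in a HEK293T fragment-complementation system, 8 h post-treatment; increase over DMSO baseline analysed.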

[2] = target: Peroxisome proliferator-activated receptor gamma (Homo sapiens) (UniProt P37231); assay: OT_PPARg_PPARgSRC1_0480: Odyssey Thera (OT) 8-hour Protein-Complementation Assay for Peroxisome Proliferator-activated Receptor Gamma / SRC-1 Co-activator (AID 2283387);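 also: nuclear to cytoplasmic split Venus YFP fluorescence ratio reporting PPARg SRC-1 interaction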
Sequence of Peroxisome proliferator-activated receptor gamma (Homo sapiens) (P37231 whole entry, looked up, the tested form may be a part): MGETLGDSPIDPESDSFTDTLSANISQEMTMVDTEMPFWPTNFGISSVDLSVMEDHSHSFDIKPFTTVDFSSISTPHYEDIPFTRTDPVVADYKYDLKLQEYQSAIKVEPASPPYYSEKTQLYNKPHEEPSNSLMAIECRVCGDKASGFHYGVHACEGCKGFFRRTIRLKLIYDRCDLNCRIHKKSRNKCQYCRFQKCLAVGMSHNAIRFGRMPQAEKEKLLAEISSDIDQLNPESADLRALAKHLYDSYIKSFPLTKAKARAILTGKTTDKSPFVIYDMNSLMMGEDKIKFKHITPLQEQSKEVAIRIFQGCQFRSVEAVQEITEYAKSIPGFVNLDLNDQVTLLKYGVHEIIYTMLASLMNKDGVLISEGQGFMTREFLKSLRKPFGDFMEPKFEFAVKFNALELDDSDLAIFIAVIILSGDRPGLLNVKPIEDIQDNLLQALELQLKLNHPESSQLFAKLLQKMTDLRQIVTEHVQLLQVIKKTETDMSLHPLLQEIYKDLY
In short: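 Protein-fragment complementation of split Venus YFP reports PPARg/SRC-1 interaction in HEK293T (transfected 48 h before treatment), exposed 8 h. Readout: N/C fluorescence ratio at 488 nm from imaging, Draq5 for segmentation, positive fit relative to DMSO.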

[3] = target: Peroxisome proliferator-activated receptor gamma (Homo sapiens) (UniProt P37231); assay: OT_PPARg_PPARgSRC1_1440: Odyssey Thera (OT) 24-hour Protein-Complementation Assay for Peroxisome Proliferator-activated Receptor Gamma/ SRC-1 Co-activator (AID 2283388);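 also: nuclear to cytoplasmic ratio of reconstituted Venus YFP fluorescence in fixed imaged cells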
In short: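 Transient HEK293T, YFP fragments 1-158/159-239 (mutant IFP1/IFP2) fused to PPARg/SRC-1; 24 h dosing; fix 4% formaldehyde, Draq5; Opera imaging 488/635 nm; N/C ratio, gain vs DMSO.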

[4] = CEETOX_H295R_OHPREG: CeeTox H295R High-throughput Steroidogenesis Assay for OH-Pregnenolone (OHPREG) (AID 2283434; active = hit-call score of the fitted dose curve at least 0.9, where 1 is the maximum; inactive = score below 0.9); conditions: actives raise or lower the signal
In short: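 Readout: HPLC-MS/MS of 17alpha-hydroxypregnenolone in medium after 48 h chemical exposure of H295R cells pretreated with forskolin. Values fitted bidirectionally relative to DMSO; chemicals reducing viability to 20–70% were retested after 10-fold dilution.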

[5] = CEETOX_H295R_OHPROG: CeeTox H295R High-throughput Steroidogenesis Assay for OH-Progesterone (OHPROG) (AID 2283435; active = hit-call score of the fitted dose curve at least 0.9, where 1 is the maximum; inactive = score below 0.9;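 as to AC50: 17alpha-hydroxyprogesterone secreted into medium measured by HPLC-MS/MS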); conditions: actives raise or lower the signal
In short: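 Medium steroid levels read by LC-MS/MS after 48 h chemical treatment (0.1% DMSO) of human adrenal H295R cells that had been forskolin-primed (10 uM, 48 h). Gain or loss fitted against DMSO; MTT cytotoxicity checked per well.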

[6] = CEETOX_H295R_PROG: CeeTox H295R High-throughput Steroidogenesis Assay for Progesterone (PROG) (AID 2283442; active = hit-call score of the fitted dose curve at least 0.9, where 1 is the maximum; inactive = score below 0.9); conditions: actives raise or lower the signal
In short: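 Adrenal H295R line, forskolin-stimulated (10 uM, 48 h) before dosing. 48 h exposure, 0.1% DMSO vehicle. Secreted progesterone by reverse-phase HPLC with ESI+ MS/MS quantification; DMSO-normalised bidirectional curve fit.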

[7] = target: Retinoic acid receptor RXR-alpha (Homo sapiens) (UniProt P19793); assay: OT_NURR1_NURR1RXRa_1440: Odyssey Thera (OT) 24-hour HEK293T Protein Complementation Assay for Nurr1/retinoid X receptor (RXR) (AID 2283386)
In short: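 Gain in fluorescence, fitted relative to DMSO, reflects Nurr1–RXRα association in HEK293T cells after 24 h dosing. Bait and prey are each linked to a reporter-protein fragment that reassembles on interaction.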

[8] = CEETOX_H295R_CORTIC: CeeTox H295R High-throughput Steroidogenesis Assay for Corticosterone (CORTIC) (AID 2283437; active = hit-call score of the fitted dose curve at least 0.9, where 1 is the maximum; inactive = score below 0.9;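 also: corticosterone secreted into medium quantified by mass spectrometry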); conditions: actives raise or lower the signal
In short: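 Steps: seed H295R, adhere overnight; 10 uM forskolin 48 h; replace with chemical (0.1% DMSO) 48 h; extract medium with MTBE; quantify corticosterone by HPLC-MS/MS; score bidirectionally vs DMSO.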

[9] = CEETOX_H295R_CORTISOL: CeeTox H295R High-throughput Steroidogenesis Assay for Cortisol (AID 2283438; active = hit-call score of the fitted dose curve at least 0.9, where 1 is the maximum; inactive = score below 0.9); conditions: actives raise or lower the signal
In short: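 Cortisol measured by HPLC-MS/MS after MTBE extraction of medium from H295R cells exposed 48 h to chemical (0.1% DMSO), following 48 h prestimulation with 10 uM forskolin. Viability assessed by MTT in the same wells.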

[10] = CEETOX_H295R_DOC: CeeTox H295R High-throughput Steroidogenesis Assay for DOC (AID 2283439; active = hit-call score of the fitted dose curve at least 0.9, where 1 is the maximum; inactive = score below 0.9); conditions: actives raise or lower the signal
In short: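 11-Deoxycorticosterone quantified in medium by MTBE extraction and HPLC-MS/MS after 48 h chemical exposure (0.1% DMSO) of forskolin-primed (10 uM, 48 h) H295R cells. Same-well MTT viability; data fitted bidirectionally against DMSO.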

[11] = CEETOX_H295R_ESTRADIOL: CeeTox H295R High-throughput Steroidogenesis Assay for Estradiol (AID 2283440; active = hit-call score of the fitted dose curve at least 0.9, where 1 is the maximum; inactive = score below 0.9;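 also: estradiol secreted into medium quantified by LC-MS/MS after dansyl derivatisation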); conditions: actives raise or lower the signal
In short: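 Following OECD 456 with minor changes, H295R cells received 10 uM forskolin for 48 h and then test chemical for 48 h. Hormone output was read by HPLC-MS/MS, with cytotoxic concentrations diluted until MTT viability reached ≥70%.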

[12] = CEETOX_H295R_ESTRONE: CeeTox H295R High-throughput Steroidogenesis Assay for Estrone (AID 2283441; active = hit-call score of the fitted dose curve at least 0.9, where 1 is the maximum; inactive = score below 0.9); conditions: actives raise or lower the signal
In short: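 Estrone secreted into medium quantified by LC-MS/MS after dansyl chloride derivatization, following 48 h chemical exposure (0.1% DMSO final) of forskolin-prestimulated (10 uM, 48 h) H295R cells; gain or loss fitted against DMSO; MTT viability in same wells.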

[13] = read-out: Tumor necrosis factor receptor superfamily member 6 (Homo sapiens) (UniProt P25445); assay: LTEA_HepaRG_FAS: Life Technologies and Expression Analysis (LTEA) Assay for Fas cell surface death receptor (FAS) using HepaRG (AID 2283447; active = hit-call score of the fitted dose curve at least 0.9, where 1 is the maximum; inactive = score below 0.9); conditions: mRNA level, 48 h; actives raise or lower the signal
In short: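 Differentiated human HepaRG cells, pre-cultured 48 h, were exposed in duplicate for 48 h to 8-point half-log concentrations (top 100 uM, 0.5% DMSO) in serum-free induction medium; FAS mRNA measured by qRT-PCR, normalized to ACTB/GAPDH/POLR2A, bidirectional fit versus DMSO.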

[14] = read-out: Cyclin D2 (CCND2), CCND2 (gene 894); assay: LTEA_HepaRG_CCND2: Life Technologies and Expression Analysis (LTEA) Assay for Cyclin D2 (CCND2) using HepaRG (AID 2283449; active = hit-call score of the fitted dose curve at least 0.9, where 1 is the maximum; inactive = score below 0.9;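 also: CCND2 transcript measured by TaqMan qRT-PCR and normalised to three housekeeping genes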); conditions: mRNA level, 48 h; actives raise or lower the signal
In short: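 In this HepaRG study, an eight-point concentration series (max 100 uM, 0.5% DMSO) is applied for 48 h. CCND2 mRNA change is derived by qRT-PCR normalised to ACTB, GAPDH and POLR2A.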

[15] = read-out: Cyclin Dependent Kinase Inhibitor 1A (CDKN1A), CDKN1A (gene 1026); assay: LTEA_HepaRG_CDKN1A: Life Technologies and Expression Analysis (LTEA) Assay for Cyclin Dependent Kinase Inhibitor 1A (CDKN1A) using HepaRG (AID 2283450; active = hit-call score of the fitted dose curve at least 0.9, where 1 is the maximum; inactive = score below 0.9); conditions: mRNA level, 48 h; actives raise or lower the signal
In short: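 Cryopreserved HepaRG cells were plated and cultured 48 h, then switched to serum-free induction medium. Chemicals (eight half-log concentrations, top 100 uM, 0.5% DMSO) were applied for 48 h. Lysates underwent qRT-PCR for CDKN1A with housekeeping normalization.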

[16] = read-out: catalase (CAT), CAT (gene 847); assay: LTEA_HepaRG_CAT: Life Technologies and Expression Analysis (LTEA) Assay for catalase (CAT) using HepaRG (AID 2283452; active = hit-call score of the fitted dose curve at least 0.9, where 1 is the maximum; inactive = score below 0.9;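 as to AC50: TaqMan qRT-PCR signal normalized to ACTB GAPDH and POLR2A housekeeping genes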); conditions: mRNA level, 48 h; actives raise or lower the signal
In short: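 Differentiated HepaRG cells in serum-free induction medium were dosed 48 h in duplicate, eight half-log concentrations from 100 uM in 0.5% DMSO. Transcript measured by TaqMan qRT-PCR, normalised to ACTB/GAPDH/POLR2A, fitted bidirectionally against DMSO.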

[17] = read-out: flavin-containing dimethylaniline monooxygenases 3 (FMO3), FMO3 (gene 2328); assay: LTEA_HepaRG_FMO3: Life Technologies and Expression Analysis (LTEA) Assay for flavin-containing dimethylaniline monooxygenases 3 (FMO3) using HepaRG (AID 2283453; active = hit-call score of the fitted dose curve at least 0.9, where 1 is the maximum; inactive = score below 0.9;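 as to AC50: FMO3 transcript by TaqMan qRT-PCR normalized to ACTB GAPDH and POLR2A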); conditions: mRNA level, 48 h; actives raise or lower the signal
In short: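 FMO3 transcript quantified by TaqMan qRT-PCR against three housekeeping genes after 48 h chemical exposure of HepaRG cells. Eight-point half-log series, top 100 uM, 0.5% DMSO vehicle; phenobarbital 1mM induction control; up- or down-regulation fitted.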

[18] = read-out: Cytochrome P450 (CYP1A1), CYP1A1 (gene 1543); assay: LTEA_HepaRG_CYP1A1: Life Technologies and Expression Analysis (LTEA) Assay for Cytochrome P450 (CYP1A1) using HepaRG (AID 2283454; active = hit-call score of the fitted dose curve at least 0.9, where 1 is the maximum; inactive = score below 0.9); conditions: mRNA level, 48 h; actives raise or lower the signal
In short: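 Induction of CYP1A1 mRNA in a human hepatic cell line was measured 48 h after dosing, with 1 mM phenobarbital as induction positive control and 0.5% DMSO vehicle as baseline for bidirectional curve fitting.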

[19] = read-out: CFLAR gene, CFLAR (gene 8837); assay: LTEA_HepaRG_CFLAR: Life Technologies and Expression Analysis (LTEA) Assay for CFLAR gene using HepaRG (AID 2283455; active = hit-call score of the fitted dose curve at least 0.9, where 1 is the maximum; inactive = score below 0.9); conditions: mRNA level, 48 h; actives raise or lower the signal
In short: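 Gain- or loss-of-signal changes in CFLAR transcript were fitted bidirectionally relative to 0.5% DMSO. Cells (HepaRG, duplicate wells) were dosed for 48 h across eight half-log concentrations topping at 100 uM; quantitation by TaqMan qRT-PCR.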

Measured: AC50

CC(C)OC(=O)Nc1ccccc1
inactive: [1] | [2] | [3] | [4] | [5] | [6]

C[C@]12CC[C@H](O)CC1=CC[C@@H]1[C@@H]2CC[C@]2(C)C(=O)CC[C@@H]12
active: [4] 14.1 µM | [5] 1.13 µM | [9] 7.72 µM
inactive: [1] | [7] | [3] | [8] | [10] | [11] | [12] | [6]

CC(=O)C=C(C)C
inactive: [7] | [2] | [3]

ClCC(Cl)CCl
inactive: [1] | [7] | [13] | [14] | [15] | [16] | [17] | [18] | [19]

O=C1CCCN1
inactive: [7] | [2]

Clc1nc(Cl)nc(Cl)n1
inactive: [1] | [7] | [3]

CCC[CH2][Sn]([CH2]CCC)([CH2]CCC)[O]C(=O)c1ccccc1
active: [3] 0.0331 µM
inactive: [7] | [2]

O=C(O)C(F)(F)C(F)(F)C(F)(F)C(F)(F)C(F)(F)C(F)(F)F
not listed: [4] | [5] | [6] | [8] | [9] | [10] | [11] | [12]
inactive: all other assays above

O=[N+]([O-])c1ccc(O)c([N+](=O)[O-])c1
active: [15] 12.4 µM | [16] 13.2 µM | [17] 15.3 µM | [18] 71.5 µM | [19] 13.2 µM
inactive: [1] | [2] | [3] | [13] | [14]

CCCCCCCCSC(=O)Oc1cc(Cl)nnc1-c1ccccc1
inactive: [1] | [2] | [3]

CC(C)(c1ccc(OCC2CO2)cc1)c1ccc(OCC2CO2)cc1 (stereo not drawn)
inactive: [1] | [2] | [3]

Cc1ccccc1N
inactive: [1] | [7] | [13] | [14] | [15] | [16] | [17] | [18] | [19]

COC(=O)c1sccc1S(=O)(=O)NC(=O)Nc1nc(C)nc(OC)n1
inactive: [7] | [2] | [3]

Cc1ccccc1C(=O)Nc1cccc(OC(C)C)c1
inactive: [1] | [2] | [3]

ClC1(Cl)C2(Cl)C3(Cl)C4(Cl)C(Cl)(Cl)C5(Cl)C3(Cl)C1(Cl)C5(Cl)C24Cl (stereo not drawn)
inactive: [1] | [7] | [2] | [3] | [13] | [14] | [15] | [16] | [17] | [19]
active: [18] 23.3 µM

O=C1C(Cl)=C(Cl)C(=O)c2ccccc21
active: [1] 11.4 µM | [2] 11.8 µM | [3] 11.8 µM

Reference: PubChem BioAssay (EPA / NIEHS)
